Measured values taken from PubChem BioAssay (EPA / NIEHS).
Active and inactive are the calls of the source. How the source made its calls: active means hit-call score of the fitted dose curve at least 0.9, where 1 is the maximum; inactive means score below 0.9.

Experiments:
Conditions in all cases: mRNA level, 48 h; actives raise or lower the signal
[1] = read-out: CYP2C9 (gene 1559); experiment: LTEA_HepaRG_CYP2C9: Life Technologies and Expression Analysis (LTEA) Assay for CYP2C9 using HepaRG (AID 2283484)
Procedure, shortened: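 CYP2C9 transcript level, quantified by TaqMan qRT-PCR against three housekeeping genes, was fitted bidirectionally relative to 0.5% DMSO. HepaRG cultures were treated 48 h, in duplicate, at eight half-log concentrations topping at 100 uM.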

[2] = read-out: CYP2E1 (gene 1571); experiment: LTEA_HepaRG_CYP2E1: Life Technologies and Expression Analysis (LTEA) Assay for CYP2E1 using HepaRG (AID 2283485)
Procedure, shortened: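 CYP2E1 transcript measured by Fluidigm qRT-PCR against three housekeeping genes in human HepaRG cells treated 48 h (top 100 uM, half-log steps, 0.5% DMSO vehicle). Gain or loss fitted relative to DMSO baseline.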

[3] = read-out: CYP4A11 (gene 1579); experiment: LTEA_HepaRG_CYP4A11: Life Technologies and Expression Analysis (LTEA) Assay for CYP4A11 using HepaRG (AID 2283486)
Procedure, shortened: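 Differentiated HepaRG cells, serum-free induction medium, exposed 48 h in duplicate to 8-point half-log series from 100 uM in 0.5% DMSO. CYP4A11 mRNA measured by qRT-PCR, normalized to ACTB, GAPDH, POLR2A; bidirectional fit versus DMSO.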

[4] = read-out: Cytochrome P450 3A4 (Homo sapiens) (UniProt P08684); experiment: LTEA_HepaRG_CYP3A4: Life Technologies and Expression Analysis (LTEA) Assay for CYP3A4 using HepaRG (AID 2283487)
Procedure, shortened: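 HepaRG, 48 h exposure, 8-pt CRC from 100 uM (half-log), 0.5% DMSO, duplicates; serum-free induction medium. Readout: CYP3A4 mRNA, qRT-PCR, ACTB/GAPDH/POLR2A normalization. Bidirectional fit vs DMSO.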

[5] = read-out: DNA damage-inducible transcript 3 (DDIT3), DDIT3 (gene 1649); experiment: LTEA_HepaRG_DDIT3: Life Technologies and Expression Analysis (LTEA) Assay for DNA damage-inducible transcript 3 (DDIT3) using HepaRG (AID 2283488)
Procedure, shortened: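 DDIT3 transcript was quantified by qRT-PCR with ACTB/GAPDH/POLR2A normalization after 48 h chemical treatment of differentiated HepaRG cells in 0.5% DMSO. Dosing was eight-point, half-log, top 100 uM, duplicate wells. Curves fitted bidirectionally versus DMSO.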

[6] = read-out: Pro-epidermal growth factor (Homo sapiens) (UniProt P01133); experiment: LTEA_HepaRG_EGF: Life Technologies and Expression Analysis (LTEA) Assay for Epidermal growth factor (EGF) using HepaRG (AID 2283489)
Procedure, shortened: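 Differentiated human HepaRG cells, plated 48 h then switched to serum-free induction medium, were exposed for 48 h to test chemicals (8-point half-log series, top 100 uM, 0.5% DMSO). EGF mRNA was quantified by qRT-PCR, normalized to ACTB, GAPDH, POLR2A.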

[7] = read-out: Early growth response protein 1 (EGR1) transcription factor, EGR1 (gene 1958); experiment: LTEA_HepaRG_EGR1: Life Technologies and Expression Analysis (LTEA) Assay for Early growth response protein 1 (EGR1) transcription factor using HepaRG (AID 2283490)
Procedure, shortened: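 EGR1 transcript levels quantified by qRT-PCR (Fluidigm arrays) against three housekeeping genes after 48 h chemical exposure of HepaRG cells. Eight-point half-log series topping at 100 uM, 0.5% DMSO vehicle, analyzed for gain or loss.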

[8] = read-out: Ezrin (EZR), EZR (gene 7430); experiment: LTEA_HepaRG_EZR: Life Technologies and Expression Analysis (LTEA) Assay for Ezrin (EZR) using HepaRG (AID 2283491)
Procedure, shortened: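 Read-out is EZR transcript level by qRT-PCR, normalized to three housekeeping genes and fitted bidirectionally against the DMSO control. Human HepaRG cells received test chemicals for 48 h at eight half-log concentrations up to 100 uM in 0.5% DMSO.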

[9] = read-out: Cytochrome P450 3A7 (Homo sapiens) (UniProt P24462); experiment: LTEA_HepaRG_CYP3A7: Life Technologies and Expression Analysis (LTEA) Assay for CYP3A7 using HepaRG (AID 2283492)
Procedure, shortened: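 HepaRG cells plated 48 h, then dosed in serum-free induction medium for 48 h at 8 concentrations (top 100 uM, half-log steps, 0.5% DMSO). CYP3A7 mRNA by qRT-PCR, normalised to ACTB/GAPDH/POLR2A; bidirectional fit versus DMSO.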

[10] = read-out: CYP3A5 (gene 1577); experiment: LTEA_HepaRG_CYP3A5: Life Technologies and Expression Analysis (LTEA) Assay for CYP3A5 using HepaRG (AID 2283493)
Procedure, shortened: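 mRNA levels were quantified by qRT-PCR on Fluidigm arrays and normalized to three housekeeping genes. Differentiated HepaRG cells received 48 h exposure (top 100 uM, half-log steps, 0.5% DMSO vehicle, duplicate); bidirectional fitting versus DMSO.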

[11] = read-out: Fatty Acid-Binding Protein 1 (FABP1), FABP1 (gene 2168); experiment: LTEA_HepaRG_FABP1: Life Technologies and Expression Analysis (LTEA) Assay for Fatty Acid-Binding Protein 1 (FABP1) using HepaRG (AID 2283494)
Procedure, shortened: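 FABP1 expression by TaqMan qRT-PCR, normalised to three housekeeping genes, in HepaRG cells after 48 h chemical treatment. Eight-point half-log series topping at 100 uM in 0.5% DMSO, duplicates; gain or loss fitted relative to vehicle.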

[12] = read-out: Cytochrome P450 7A1 (Homo sapiens) (UniProt P22680); experiment: LTEA_HepaRG_CYP7A1: Life Technologies and Expression Analysis (LTEA) Assay for Cytochrome P450 7A1 (CYP7A1) using HepaRG (AID 2283496)
Procedure, shortened: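 HepaRG, 48 h exposure, 8-pt half-log series from 100 uM, 0.5% DMSO vehicle, duplicates. Readout: TaqMan qRT-PCR mRNA vs three housekeeping genes; bidirectional curve fit against DMSO baseline.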

[13] = read-out: Glutathione S-Transferase (GSTA2), GSTA2 (gene 2939); experiment: LTEA_HepaRG_GSTA2: Life Technologies and Expression Analysis (LTEA) Assay for Glutathione S-Transferase (GSTA2) using HepaRG (AID 2283497)
Procedure, shortened: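 GSTA2 transcript levels came from Fluidigm TaqMan qRT-PCR normalized to three housekeeping genes, fitted in both directions against DMSO. HepaRG cultures received chemicals for 48 h in serum-free induction medium (0.5% DMSO), 8 half-log concentrations up to 100 uM, duplicate.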

[14] = read-out: Glutamate-cysteine ligase catalytic (GCLC), GCLC (gene 2729); experiment: LTEA_HepaRG_GCLC: Life Technologies and Expression Analysis (LTEA) Assay for Glutamate-cysteine ligase catalytic (GCLC) using HepaRG (AID 2283498)
Procedure, shortened: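 Expression by TaqMan qRT-PCR, normalized to three housekeeping genes (ACTB, GAPDH, POLR2A), with up- or down-regulation fitted against DMSO. HepaRG cells dosed in duplicate for 48 h with 8 half-log concentrations up to 100 uM, vehicle 0.5% DMSO.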

[15] = read-out: growth arrest and DNA damage 45 (GADD45G), GADD45G (gene 10912); experiment: LTEA_HepaRG_GADD45G: Life Technologies and Expression Analysis (LTEA) Assay for growth arrest and DNA damage 45 (GADD45G) using HepaRG (AID 2283499)
Procedure, shortened: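 Differentiated human HepaRG cells in serum-free induction medium were exposed for 48 h to 8 half-log concentrations up to 100 uM in 0.5% DMSO, in duplicate. GADD45G mRNA was measured by TaqMan qRT-PCR, normalised to ACTB, GAPDH and POLR2A, and fitted bidirectionally against DMSO.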

[16] = read-out: Glutamate-cysteine ligase regulatory (GCLM), GCLM (gene 2730); experiment: LTEA_HepaRG_GCLM: Life Technologies and Expression Analysis (LTEA) Assay for Glutamate-cysteine ligase regulatory (GCLM) using HepaRG (AID 2283500)
Procedure, shortened: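 GCLM expression quantified by qRT-PCR, normalized to three housekeeping genes, after 48 h chemical treatment of HepaRG cells in duplicate at 8 concentrations (top 100 uM, half-log steps, 0.5% DMSO). Changes fitted both directions against vehicle.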

[17] = read-out: Glutathione S-transferase M3 (GSTM3), GSTM3 (gene 2947); experiment: LTEA_HepaRG_GSTM3: Life Technologies and Expression Analysis (LTEA) Assay for Glutathione S-transferase M3 (GSTM3) using HepaRG (AID 2283501)
Procedure, shortened: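 Differentiated HepaRG cells in serum-free induction medium were exposed in duplicate for 48 h to 8 half-log concentrations up to 100 uM in 0.5% DMSO. GSTM3 mRNA was measured by TaqMan qRT-PCR, normalized to ACTB/GAPDH/POLR2A, and fitted bidirectionally versus DMSO.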

[18] = read-out: Heat shock 70 kDa protein 1 (HSPA1A), gene 3303; experiment: LTEA_HepaRG_HSPA1A: Life Technologies and Expression Analysis (LTEA) Assay for Heat shock 70 kDa protein 1 (HSPA1A) using HepaRG (AID 2283502)
Procedure, shortened: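 HSPA1A expression measured by qRT-PCR with ACTB/GAPDH/POLR2A normalization; curves fitted in both directions relative to DMSO vehicle. Exposure: 48 h in HepaRG cells, duplicate 8-point half-log series from 100 uM, 0.5% DMSO, serum-free induction medium.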

[19] = read-out: Hypoxia-inducible factor 1-alpha (Homo sapiens) (UniProt Q16665); experiment: LTEA_HepaRG_HIF1A: Life Technologies and Expression Analysis (LTEA) Assay for Hypoxia-inducible factor 1 (HIF1A) Trancription factor using HepaRG (AID 2283503)
Procedure, shortened: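 HIF1A transcript level read by qRT-PCR (ACTB, GAPDH, POLR2A normalization) after 48 h chemical exposure of HepaRG cultures. Eight half-log concentrations, top 100 uM, 0.5% DMSO vehicle, duplicates; bidirectional curve fit against DMSO baseline.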

[20] = read-out: Cytochrome P450 4A22 (Homo sapiens) (UniProt Q5TCH4); experiment: LTEA_HepaRG_CYP4A22: Life Technologies and Expression Analysis (LTEA) Assay for Cytochrome P450 4A22 (CYP4A22) using HepaRG (AID 2283495)
Procedure, shortened: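 qRT-PCR of CYP4A22 mRNA (Fluidigm TaqMan, normalized to three housekeeping genes) after 48 h chemical exposure of HepaRG cells; 8-point half-log series, top 100 uM, 0.5% DMSO vehicle. Bidirectional curve fitting vs DMSO baseline.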

Sequence of Cytochrome P450 3A4 (Homo sapiens) (P08684 whole entry, looked up): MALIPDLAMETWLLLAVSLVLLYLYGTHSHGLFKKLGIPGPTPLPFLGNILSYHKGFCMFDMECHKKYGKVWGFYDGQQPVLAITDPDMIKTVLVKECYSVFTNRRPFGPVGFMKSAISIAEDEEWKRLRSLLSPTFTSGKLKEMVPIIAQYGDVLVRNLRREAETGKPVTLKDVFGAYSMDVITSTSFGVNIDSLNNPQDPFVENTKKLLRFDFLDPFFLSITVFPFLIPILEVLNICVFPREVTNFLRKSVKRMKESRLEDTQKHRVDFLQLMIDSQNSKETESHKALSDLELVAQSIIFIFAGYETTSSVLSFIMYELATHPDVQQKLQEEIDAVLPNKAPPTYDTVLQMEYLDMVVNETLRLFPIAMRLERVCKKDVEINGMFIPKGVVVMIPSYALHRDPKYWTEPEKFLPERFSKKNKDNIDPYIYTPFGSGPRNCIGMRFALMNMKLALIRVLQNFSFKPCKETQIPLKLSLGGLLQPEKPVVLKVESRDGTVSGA
Sequence of Hypoxia-inducible factor 1-alpha (Homo sapiens) (Q16665 whole entry, looked up): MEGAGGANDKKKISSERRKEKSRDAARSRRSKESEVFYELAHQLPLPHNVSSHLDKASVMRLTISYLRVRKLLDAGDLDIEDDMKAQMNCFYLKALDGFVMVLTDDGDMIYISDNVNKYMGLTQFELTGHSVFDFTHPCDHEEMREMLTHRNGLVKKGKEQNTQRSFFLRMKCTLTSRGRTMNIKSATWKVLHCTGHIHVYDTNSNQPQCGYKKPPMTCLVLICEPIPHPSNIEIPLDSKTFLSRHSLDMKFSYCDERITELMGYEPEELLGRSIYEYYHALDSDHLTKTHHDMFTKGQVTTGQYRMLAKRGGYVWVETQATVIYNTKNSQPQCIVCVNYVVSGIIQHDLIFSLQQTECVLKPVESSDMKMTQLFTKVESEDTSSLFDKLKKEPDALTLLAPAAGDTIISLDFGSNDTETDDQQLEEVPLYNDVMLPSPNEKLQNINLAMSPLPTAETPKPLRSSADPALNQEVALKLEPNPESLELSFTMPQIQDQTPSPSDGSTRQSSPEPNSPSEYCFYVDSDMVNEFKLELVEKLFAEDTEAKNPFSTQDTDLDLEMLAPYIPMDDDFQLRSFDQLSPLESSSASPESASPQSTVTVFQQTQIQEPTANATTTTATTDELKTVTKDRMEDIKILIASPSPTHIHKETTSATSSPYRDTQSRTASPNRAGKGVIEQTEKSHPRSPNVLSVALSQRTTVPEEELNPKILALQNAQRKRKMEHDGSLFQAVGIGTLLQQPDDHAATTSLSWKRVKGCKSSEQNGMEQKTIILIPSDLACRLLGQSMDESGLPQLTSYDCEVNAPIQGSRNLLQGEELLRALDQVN
Sequence of Cytochrome P450 3A7 (Homo sapiens) (P24462 whole entry, looked up): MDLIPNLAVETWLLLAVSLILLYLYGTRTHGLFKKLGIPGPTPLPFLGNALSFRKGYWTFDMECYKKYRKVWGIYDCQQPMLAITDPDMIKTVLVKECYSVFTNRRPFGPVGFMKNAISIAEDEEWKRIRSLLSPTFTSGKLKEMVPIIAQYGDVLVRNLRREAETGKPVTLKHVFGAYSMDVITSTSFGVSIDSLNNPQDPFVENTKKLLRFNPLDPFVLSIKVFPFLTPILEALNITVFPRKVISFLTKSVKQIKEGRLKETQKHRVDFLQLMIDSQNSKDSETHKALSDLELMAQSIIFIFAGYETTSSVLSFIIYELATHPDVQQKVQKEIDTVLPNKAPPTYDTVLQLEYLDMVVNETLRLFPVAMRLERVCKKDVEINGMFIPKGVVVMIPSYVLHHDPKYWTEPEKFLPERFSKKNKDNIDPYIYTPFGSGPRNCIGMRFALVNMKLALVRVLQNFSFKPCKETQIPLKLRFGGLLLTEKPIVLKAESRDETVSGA

CCc1cccc(CC)c1N(COC)C(=O)CCl was tested, and the outcome [1] was “inactive”, the outcome [2] was “inactive” and the outcome [3] was “inactive”. The outcome [4] was “inactive”, the outcome [5] was “inactive” and the outcome [6] was “inactive”. For the same compound, the outcome [7] was “inactive”, the outcome [8] was “inactive” and the outcome [9] was “inactive”. The outcome [10] was “inactive”, the outcome [11] was “inactive” and the outcome [12] was “inactive”. For the same compound, the outcome [13] was “inactive”, the outcome [14] was “inactive” and the outcome [15] was “inactive”. For the same compound, the outcome [16] was “inactive”, the outcome [17] was “inactive” and the outcome [18] was “inactive”. The outcome [19] was “inactive”.

With CCCSP(=O)(OCC)Oc1ccc(Br)cc1Cl (stereo not drawn) the outcome [1] was “inactive”, the AC50 [2] was 40.4 µM (active) and the outcome [3] was “inactive”. The outcome [4] was “inactive”, the outcome [5] was “inactive” and the outcome [6] was “inactive”. The outcome [7] was “inactive”, the outcome [8] was “inactive” and the outcome [9] was “inactive”. The outcome [10] was “inactive”, the outcome [11] was “inactive” and the outcome [12] was “inactive”. The outcome [13] was “inactive”, the outcome [14] was “inactive” and the outcome [15] was “inactive”. The outcome [16] was “inactive”, the outcome [17] was “inactive” and the outcome [18] was “inactive”. For the same compound, the outcome [19] was “inactive”.

In the case of CCOP(=S)(OCC)Oc1ccc([N+](=O)[O-])cc1, the outcome [1] is reported as “inactive”, the AC50 [2] is reported as 7.92 µM (active) and the outcome [3] is reported as “inactive”. The AC50 [4] was 8.92 µM (active), the outcome [5] was “inactive” and the outcome [6] was “inactive”. The outcome [7] was “inactive”, the outcome [8] was “inactive” and the AC50 [9] was 6.02 µM (active). For the same compound, the outcome [10] was “inactive”, the outcome [11] was “inactive” and the outcome [20] was “inactive”. The AC50 [12] was 1.78 µM (active), the outcome [13] was “inactive” and the outcome [14] was “inactive”. The outcome [15] was “inactive”, the outcome [16] was “inactive” and the outcome [17] was “inactive”. The outcome [18] was “inactive” and the outcome [19] was “inactive”.
